In PubChem BioAssay (NCATS):
Where “and” joins values, the source holds several entries; their conditions need not be identical. Identical values can stand only once. Records with an inconclusive call do not appear. Calls of active or inactive are those of the source. Calls come from the whole dose curve; as a rule, active = well fitted inhibition curve with a large enough effect; inconclusive = small, poorly fitted or top-dose-only effect; inactive = flat fitted curve, though single readings scatter. *1 amine or outer side, *2 acyl side, *3 side chain or, on linkers, in order; H or OH if unused. Where a SMILES comes first, the peptide text is derived from it. Bridges are numbered along the chain shown (N, C = ends). [ ]: non-standard residue; d: D form. The star is where a group is joined. X5 = NC1=N[C@@H]([C@H](N[*:1])C(=O)[*:2])C[C@H](O)N1; ΔAla(Z-3-ureido) = NC(=O)N/C=C(\N)C(=O)O; β3hOrn = NCCC[C@H](N)CC(=O)*; Dap = NC[C@H](N)C(=O)O

What was measured:
[1] = Drug repurposing screens with cells derived from glioblastoma tumor samples (AID 1345199); conditions: GBM patient neurospheres viability, ATP luminescence, 48 h; note: nearly all actives have a fitted effect of over 40% in size
Outline: (§1)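 Primary testing used CD133+ neurospheres from four GBM patients, seven concentrations, 48 h exposure and ATP-based viability; confirmation added three slower-growing patient lines.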

astro = control astrocytes; assay: as above; conditions: viability, ATP luminescence, 48 h; series mostly up to 45.9 µM
Outline: as §1

[2] = at 45.9 µM (top of the series), tumour line B
[3] = at 45.9 µM (top of the series), tumour line D
[4] = at 46 µM (top of the series), tumour line A
[5] = at 46.1 µM (top of the series), tumour line C
% is set by controls: 0 for no effect and ±100 for the full control effect.

CN(C)C=Nc1c(I)cc(I)c(CCC(=O)O)c1I
inactive: activity, negative = cell killing [1, 2] -15.9% | activity, negative = cell killing [1, 3] 6.53% | activity, negative = cell killing [1, 4] -8.71% | activity, negative = cell killing [1, 5] -9.66% | Potency (astro)

O=C(O)c1cc(N=Nc2ccc(O)c(C(=O)O)c2)ccc1O
inactive: activity, negative = cell killing [1, 2] -10.7% | activity, negative = cell killing [1, 3] -13.9% | activity, negative = cell killing [1, 4] -13.2% | activity, negative = cell killing [1, 5] -29.5% | Potency (astro)

CC1CS(=O)(=O)CCN1/N=C/c1ccc([N+](=O)[O-])o1 (stereo not given)
inactive: activity, negative = cell killing ([1]; at 20 µM (top of the series), tumour line C) -27.2% | activity, negative = cell killing ([1]; at 21.2 µM (top of the series), tumour line B) -10% | activity, negative = cell killing ([1]; at 21.2 µM (top of the series), tumour line D) -29.2% | activity, negative = cell killing ([1]; at 21.3 µM (top of the series), tumour line A) -23% | Potency (astro)

O=C(O)CCC/C=C\C[C@@H]1[C@@H](/C=C/[C@@H](O)COc2cccc(Cl)c2)[C@H](O)C[C@@H]1O
inactive: activity, negative = cell killing [1, 2] -7.43% | activity, negative = cell killing [1, 3] 0.189% | activity, negative = cell killing [1, 4] -25.8% | activity, negative = cell killing [1, 5] -22.5% | Potency (astro)

C=CC1=C(C(=O)O)N2C(=O)[C@@H](NC(=O)/C(=N\O)c3csc(N)n3)[C@H]2SC1 (stereo in doubt)
inactive: activity, negative = cell killing [1, 2] 5.66% and -6.14% | activity, negative = cell killing [1, 3] -12.1% and -17.4% | activity, negative = cell killing [1, 4] -18.5% | activity, negative = cell killing [1, 5] 20.4% and -9.47% | Potency (astro)

OCC1(CO)COC(C(Cl)(Cl)Cl)OC1
inactive: activity, negative = cell killing [1, 2] -8.7% | activity, negative = cell killing [1, 3] -7.18% | activity, negative = cell killing [1, 4] -26.1% | activity, negative = cell killing [1, 5] -4.39% | Potency (astro)

CCCCCCOC(=O)c1cccnc1
inactive: activity, negative = cell killing [1, 2] 14.4% | activity, negative = cell killing [1, 3] 7.42% | activity, negative = cell killing [1, 4] -5.32% | activity, negative = cell killing [1, 5] 1.85% | Potency (astro)

CC1(C)[C@H]2CC[C@]1(C)[C@H](O)C2
inactive: activity, negative = cell killing [1, 2] -3.63% | activity, negative = cell killing [1, 3] -3.69% | activity, negative = cell killing [1, 4] -22.7% | activity, negative = cell killing [1, 5] -20.6% | Potency (astro)

C[S+](C)CCC(N)C(=O)O (stereo not given)
inactive: activity, negative = cell killing [1, 2] -1.5% | activity, negative = cell killing [1, 3] -4.21% | activity, negative = cell killing [1, 4] -14.6% | activity, negative = cell killing [1, 5] -27.3% | Potency (astro)

CCC(C(=O)NC(N)=O)c1ccccc1 (stereo not given)
inactive: activity, negative = cell killing [1, 2] -5.95% | activity, negative = cell killing [1, 3] -2.75% | activity, negative = cell killing [1, 4] -8.52% | activity, negative = cell killing [1, 5] -14.2% | Potency (astro)

OC/C=C/c1ccccc1
inactive: activity, negative = cell killing [1, 2] -6.23% | activity, negative = cell killing [1, 3] -1.36% | activity, negative = cell killing [1, 4] -12.3% | activity, negative = cell killing [1, 5] 8.18% | Potency (astro)

CO/N=C(\C(=O)N[C@@H]1C(=O)N2C(C(=O)O)=C(C[N+]3(C)CCCC3)CS[C@H]12)c1csc(N)n1
inactive: activity, negative = cell killing [1, 2] -2.14% | activity, negative = cell killing [1, 3] 5.4% | activity, negative = cell killing [1, 4] -4.98% | activity, negative = cell killing [1, 5] -21.1% | Potency (astro)

S=C=Nc1ccc(N=C=S)cc1
inactive: activity, negative = cell killing [1, 2] -4.92% | activity, negative = cell killing [1, 3] -5.1% | activity, negative = cell killing [1, 4] -24.5% | activity, negative = cell killing [1, 5] -6.65% | Potency (astro)

CC(C)[C@H](N)C(=O)OCC(CO)OCn1cnc2c(=O)[nH]c(N)nc21 (stereo not given in full)
inactive: activity, negative = cell killing [1, 2] -16.2% | activity, negative = cell killing [1, 3] -11.6% | activity, negative = cell killing [1, 4] -27% | activity, negative = cell killing [1, 5] -25.2% | Potency (astro)

CCCCCCCCCCCCCC(=O)OCC(COP(=O)([O-])OCC[N+](C)(C)C)OC(=O)CCCCCCCCCCCCC (stereo not given)
inactive: activity, negative = cell killing [1, 2] -7.07% | activity, negative = cell killing [1, 3] 3.06% | activity, negative = cell killing [1, 4] -21.5% | activity, negative = cell killing [1, 5] -13.4% | Potency (astro)

CCCCCCCCCCCCCCCC(=O)OC[C@H](COP(=O)([O-])OCC[N+](C)(C)C)OC(=O)CCCCCCCCCCCCCCC
inactive: activity, negative = cell killing [1, 2] -12.1% | activity, negative = cell killing [1, 3] -1.49% | activity, negative = cell killing [1, 4] -32.2% | activity, negative = cell killing [1, 5] -17.2% | Potency (astro)

NCCC[C@H](N)CC(=O)N[C@H]1CNC(=O)[C@H]([C@H]2C[C@H](O)NC(N)=N2)NC(=O)/C(=C/NC(N)=O)NC(=O)[C@H](CO)NC(=O)[C@H](CO)NC1=O (β3hOrn-[Dap]SS[ΔAla(Z-3-ureido)][X5]; lactam 1-C)
inactive: activity, negative = cell killing [1, 2] -0.927% | activity, negative = cell killing [1, 3] -12.2% | activity, negative = cell killing [1, 4] -14.8% | activity, negative = cell killing [1, 5] -14% | Potency (astro)

O=C(NCCNCC(O)COc1ccc(O)cc1)N1CCOCC1 (stereo not given)
inactive: activity, negative = cell killing [1, 2] -5.84% | activity, negative = cell killing [1, 3] -3.52% | activity, negative = cell killing [1, 4] -55.7% | activity, negative = cell killing [1, 5] -0.52% | Potency (astro)

CN[C@@H]1[C@@H](O)[C@@H](O[C@@H]2[C@@H](O)[C@H](O[C@H]3O[C@H](CN)[C@@H](O)[C@H](O)[C@H]3O)[C@@H](N)C[C@H]2NC(=O)C(O)CN)OC[C@]1(C)O (stereo not given in full)
inactive: activity, negative = cell killing [1, 2] -11% | activity, negative = cell killing [1, 3] -1.91% | activity, negative = cell killing [1, 4] 4.63% | activity, negative = cell killing [1, 5] 1.73% | Potency (astro)
